Reference: PubChem BioAssay (EPA / NIEHS)
Several values for one entry are separate records, joined by “and”; a condition that tells them apart may be missing. Equal entries are not always repeated. Records with an inconclusive call do not appear. Where a structure was tested more than once in an assay, its records may differ in their call. Activity calls are given as the source filed them. The calls were made as follows, unless noted: active = hit-call score of the fitted dose curve at least 0.9, where 1 is the maximum; inactive = score below 0.9.

Experiments:
[1] = ATG_BRE_CIS: Attagene CIS-FACTORIAL HepG2 Assay for human Bone Morphogenetic Protein (BMP) Response Element (BRE) (AID 2282933); settings: HepG2 BMP response element reporter, Attagene transcription factor profiling; actives raise or lower the signal
Outline: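 Gain- or loss-of-signal was derived by bidirectional fitting against DMSO controls. The signal came from reporter mRNA, measured by RT-PCR and capillary electrophoresis, in HepG2 cells transiently carrying multiple reporter units and dosed for 24 h.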

[2] = ATG_E_Box_CIS: Attagene CIS-FACTORIAL HepG2 Assay for human Enhancer Box (E-box) (AID 2282936); settings: HepG2 E-box cis-reporter transcription, actives raise or lower the signal
Outline: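 First, HepG2 cells receive multiple cis-regulated reporter constructs by transient transfection. Next, chemicals are applied for 24 h. Finally, reporter mRNA is quantified via RT-PCR and capillary electrophoresis, with DMSO as baseline.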

[3] = ATG_FoxO_CIS: Attagene CIS-FACTORIAL HepG2 Assay for human Forkhead box O (FoxO) (AID 2282943); settings: HepG2 Attagene cis-reporter, FoxO element, mRNA; actives raise or lower the signal
Outline: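 Transfected HepG2 reporter cells exposed to test chemical for 24 h; reporter RNA measured by reverse transcription, PCR and fluorescent capillary electrophoresis; curves fitted for increases and decreases against DMSO.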

[4] = ATG_PBREM_CIS: Attagene CIS-FACTORIAL HepG2 Assay for human Phenobarbital-responsive Enhancer Module (PBREM) (AID 2282955); settings: HepG2 PBREM cis-reporter, Attagene multiplexed transcription; actives raise or lower the signal
Outline: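 Fluorescence of labelled reporter cDNA fragments, resolved by capillary electrophoresis, gives mRNA induction in transfected HepG2 cells treated for 24 h; DMSO serves as negative control and baseline.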

[5] = ATG_Sox_CIS: Attagene CIS-FACTORIAL HepG2 Assay for human SRY-box transcription factor (SOX) (AID 2282960); settings: HepG2 Attagene cis-factorial SOX reporter, mRNA; actives raise or lower the signal
Outline: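 Transient MRTU transfection of HepG2; 24 h compound incubation; TriZol RNA, oligo(dT) RT, PCR, 6-FAM primer extension, HpaI cut, CE. Bidirectional fit, DMSO = baseline.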

[6] = target: X-box-binding protein 1 (Homo sapiens) (UniProt P17861); test: ATG_Xbp1_CIS: Attagene CIS-FACTORIAL HepG2 Assay for human X-box Binding Protein 1 (XBP1) (AID 2282972); settings: HepG2 XBP1 cis-element reporter, Attagene multiplex; actives raise or lower the signal
Outline: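 HepG2, transient MRTU transfection (cis-promoter driven), 24 h compound exposure. Total RNA → oligo(dT) RT → PCR → 6-FAM labeling → HpaI cut → CE. Bidirectional fit vs DMSO.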

[7] = ATG_M_06_TRANS: Attagene TRANS-FACTORIAL HepG2 Assay for M06 Transcription Factor (Internal Marker) (AID 2282983; active = hit-call score of the fitted dose curve at least 0.9, where 1 is the maximum;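 also: reporter transcript level by RT-PCR then capillary electrophoresis fluorescence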); settings: HepG2 Attagene TRANS M06 internal marker reporter
Outline: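 Cells: HepG2, transient multi-reporter transfection. Exposure: 24 h. Detection: RT-PCR, 6-FAM labelling, HpaI digestion (2 h, 37 °C), capillary electrophoresis. Baseline: DMSO.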

[8] = target: Nuclear respiratory factor 1 (Homo sapiens) (UniProt Q16656); test: ATG_NRF1_CIS: Attagene CIS-FACTORIAL HepG2 Assay for human Nuclear Respiratory Factor 1 (NRF1) Orphan Gene (AID 2282987); settings: HepG2 NRF1 cis-element reporter, Attagene multiplex; actives raise or lower the signal
Outline: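 Fluorescence intensity of labelled reporter cDNA fragments, resolved by capillary electrophoresis, served as readout for NRF1 cis-element activity. Transiently transfected HepG2 cells were dosed for 24 hours; activity in either direction was fitted against DMSO negative control.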

[9] = ATG_NFI_CIS: Attagene CIS-FACTORIAL HepG2 Assay for human Nuclear Factor I (NFI) (AID 2282989); settings: HepG2 cis-regulatory reporter, NFI response element transcription; actives raise or lower the signal
Outline: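 After transient transfection of HepG2 with cis-promoter reporter constructs and 24 h dosing, RNA is reverse-transcribed, amplified, 6-FAM end-labelled and HpaI-digested before capillary analysis. Bidirectional curve fitting against DMSO.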

[10] = target: Peroxisome proliferator-activated receptor gamma (Homo sapiens) (UniProt P37231); test: ATG_PPARg_TRANS: Attagene TRANS-FACTORIAL HepG2 Assay for human Peroxisome Proliferator-activated Receptor-gamma (PPARg) (AID 2283007; active = hit-call score of the fitted dose curve at least 0.9, where 1 is the maximum)
Outline: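 A TRANS-format multiplexed reporter assay measures activity of an exogenous chimeric NR-Gal4 protein in HepG2 cells. After 24 h of chemical exposure, reporter transcripts are amplified, fluorescently labelled and sized by capillary electrophoresis, with gain of signal scored against DMSO.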

[11] = target: Nuclear receptor subfamily 1 group I member 2 (Homo sapiens) (UniProt O75469); test: ATG_PXR_TRANS: Attagene TRANS-FACTORIAL HepG2 Assay for human Pregnane X Receptor (PXR) (AID 2283008; active = hit-call score of the fitted dose curve at least 0.9, where 1 is the maximum)
Outline: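 Read-out is fluorescence of labelled reporter cDNA fragments separated by capillary electrophoresis after RT-PCR and HpaI digestion. Source: HepG2 cells carrying PXR-GAL4/UAS reporter constructs, treated 24 h; activity fitted upward relative to DMSO.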

[12] = target: human Retinoid X Receptor beta (RXRb), RXRB (gene 6257) (UniProt P28702); test: ATG_RXRb_TRANS: Attagene TRANS-FACTORIAL HepG2 Assay for human Retinoid X Receptor beta (RXRb) (AID 2283013; active = hit-call score of the fitted dose curve at least 0.9, where 1 is the maximum)
Outline: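 Multiplexed TRANS reporter assay in HepG2; 24 h dosing; reporter mRNA by RT-PCR/CE fluorescence; gain-of-signal relative to DMSO.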

[13] = target: Cellular tumor antigen p53 (Homo sapiens) (UniProt P04637); test: TOX21_p53_BLA_p3_ratio: Tox21 HCT-116 p53 Agonism Beta-lactamase Assay, Ratio, Phase 3 (AID 2283596; active = hit-call score of the fitted dose curve at least 0.9, where 1 is the maximum)
Outline: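 HCT116 p53-bla cells (4000/well) given compound in DMSO (217-fold dilution) after 5 h, incubated 16 h at 37C. CCF4-AM substrate 2 h at room temperature; 460/530 nm emission ratio, gain fitted against DMSO.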

[14] = target: Cellular tumor antigen p53 (Homo sapiens) (UniProt P04637); test: TOX21_p53_BLA_p5_ratio: Tox21 HCT-116 p53 Agonism Beta-lactamase Assay, Ratio, Phase 5 (AID 2283599; active = hit-call score of the fitted dose curve at least 0.9, where 1 is the maximum)
Outline: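 HCT-116 p53-bla cells (4000/well) plated 5 h, dosed with compound (217-fold DMSO dilution) for 16 h at 37 C; CCF4-AM substrate 2 h at room temperature. Activity is the 460/530 nm emission ratio (405 nm excitation), fitted in gain-of-signal direction versus DMSO.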

[15] = ATG_GRE_CIS: Attagene CIS-FACTORIAL HepG2 Assay for human Glucocorticoid Response Elements (GRE) (AID 2282947); settings: HepG2 GRE cis-reporter, Attagene multiplex mRNA; actives raise or lower the signal
Outline: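 Endogenous transcription factor activity is read through cis-element reporter constructs transiently transfected into HepG2 cells. After 24 h treatment, labelled RT-PCR products are resolved by capillary electrophoresis; DMSO sets baseline for bidirectional curve fitting.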

[16] = ATG_PPRE_CIS: Attagene CIS-FACTORIAL HepG2 Assay for human Peroxisome Proliferator-activated Response Element (PPRE) (AID 2282958); settings: HepG2 PPRE cis-element reporter, Attagene transcription factor profiling; actives raise or lower the signal
Outline: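 Cells are first transfected transiently with the multiplexed reporter library, then dosed for 24 h. Total RNA is reverse-transcribed, amplified, fluorescently end-labeled and HpaI-cut before capillary electrophoresis; activity is fitted bidirectionally against DMSO controls.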

[17] = ATG_SREBP_CIS: Attagene CIS-FACTORIAL HepG2 Assay for human Sterol Regulatory Element Binding (SREBP) (AID 2282962); settings: HepG2 Attagene cis-factorial SREBP reporter, mRNA; actives raise or lower the signal
Outline: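 Transfected HepG2 (cis-regulated reporter library, endogenous TFs) → compound 24 h → total RNA → oligo(dT) RT → reporter-specific PCR → FAM primer extension, HpaI cut → CE fluorescence. Fit bidirectional vs DMSO.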

[18] = target: Hepatocyte nuclear factor 4-alpha (Homo sapiens) (UniProt P41235); test: ATG_HNF4a_TRANS: Attagene TRANS-FACTORIAL HepG2 Assay for human Hepatocyte Nuclear Factor 4 alpha (HNF4a) (AID 2282982; active = hit-call score of the fitted dose curve at least 0.9, where 1 is the maximum); settings: HepG2 HNF4a transactivation reporter, mRNA readout
Outline: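 Gain-of-signal mRNA induction, relative to DMSO vehicle, was read after 24 h compound treatment of HepG2 cells bearing transfected GAL4-UAS reporters. Detection used RT-PCR, 6-FAM primer extension and capillary electrophoresis.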

[19] = target: Cellular tumor antigen p53 (Homo sapiens) (UniProt P04637); test: TOX21_p53_BLA_p4_ratio: Tox21 HCT-116 p53 Agonism Beta-lactamase Assay, Ratio, Phase 4 (AID 2283601; active = hit-call score of the fitted dose curve at least 0.9, where 1 is the maximum)
Outline: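 HCT-116 p53 beta-lactamase reporter cells (4000/well) preincubated 5 h, then compound (217-fold dilution of DMSO stock) for 16 h at 37C. CCF4-AM substrate added 2 h at room temperature; 460/530 nm emission ratio fitted upward versus DMSO.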

[20] = target: Retinoic acid receptor RXR-alpha (Homo sapiens) (UniProt P19793); test: ATG_RXRa_TRANS: Attagene TRANS-FACTORIAL HepG2 Assay for human Retinoid X Receptor alpha (RXRa) (AID 2283012; active = hit-call score of the fitted dose curve at least 0.9, where 1 is the maximum)
Outline: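 Cells (HepG2) carried transiently transfected GAL4-responsive reporter units. Following a 24 h chemical incubation, reporter mRNA induction was read via RT-PCR fragment analysis; DMSO served as negative control and baseline.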

Measured: AC50

Chain of Peroxisome proliferator-activated receptor gamma (Homo sapiens) (P37231 whole entry, looked up, the tested form may be a part): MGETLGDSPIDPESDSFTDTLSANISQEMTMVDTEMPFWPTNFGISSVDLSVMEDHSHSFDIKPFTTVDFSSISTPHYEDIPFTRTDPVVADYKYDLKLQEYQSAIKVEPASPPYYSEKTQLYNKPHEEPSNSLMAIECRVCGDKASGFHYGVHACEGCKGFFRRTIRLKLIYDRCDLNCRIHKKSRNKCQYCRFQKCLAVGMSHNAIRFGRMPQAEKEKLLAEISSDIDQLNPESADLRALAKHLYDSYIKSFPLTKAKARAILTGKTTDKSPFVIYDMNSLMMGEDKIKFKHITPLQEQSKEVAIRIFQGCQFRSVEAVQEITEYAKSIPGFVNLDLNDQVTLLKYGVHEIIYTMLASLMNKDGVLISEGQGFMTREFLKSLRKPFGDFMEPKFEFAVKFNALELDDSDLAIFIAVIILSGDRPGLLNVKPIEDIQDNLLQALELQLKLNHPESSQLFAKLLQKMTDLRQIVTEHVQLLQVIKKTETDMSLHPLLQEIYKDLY
Chain of Retinoic acid receptor RXR-alpha (Homo sapiens) (P19793 whole entry, looked up, the tested form may be a part): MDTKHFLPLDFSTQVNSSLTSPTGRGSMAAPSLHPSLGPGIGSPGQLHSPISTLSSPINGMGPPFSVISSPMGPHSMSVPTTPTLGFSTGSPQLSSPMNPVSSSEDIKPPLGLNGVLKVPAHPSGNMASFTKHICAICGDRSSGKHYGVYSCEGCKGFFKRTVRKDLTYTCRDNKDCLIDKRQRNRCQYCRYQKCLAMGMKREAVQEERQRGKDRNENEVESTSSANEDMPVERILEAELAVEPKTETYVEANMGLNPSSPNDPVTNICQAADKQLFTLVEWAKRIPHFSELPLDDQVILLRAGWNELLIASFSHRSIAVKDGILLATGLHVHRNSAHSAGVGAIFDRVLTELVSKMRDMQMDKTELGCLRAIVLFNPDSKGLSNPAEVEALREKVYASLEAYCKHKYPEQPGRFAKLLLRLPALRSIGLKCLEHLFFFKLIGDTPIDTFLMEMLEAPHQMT
Chain of human Retinoid X Receptor beta (RXRb), RXRB (gene 6257) (P28702 whole entry, looked up): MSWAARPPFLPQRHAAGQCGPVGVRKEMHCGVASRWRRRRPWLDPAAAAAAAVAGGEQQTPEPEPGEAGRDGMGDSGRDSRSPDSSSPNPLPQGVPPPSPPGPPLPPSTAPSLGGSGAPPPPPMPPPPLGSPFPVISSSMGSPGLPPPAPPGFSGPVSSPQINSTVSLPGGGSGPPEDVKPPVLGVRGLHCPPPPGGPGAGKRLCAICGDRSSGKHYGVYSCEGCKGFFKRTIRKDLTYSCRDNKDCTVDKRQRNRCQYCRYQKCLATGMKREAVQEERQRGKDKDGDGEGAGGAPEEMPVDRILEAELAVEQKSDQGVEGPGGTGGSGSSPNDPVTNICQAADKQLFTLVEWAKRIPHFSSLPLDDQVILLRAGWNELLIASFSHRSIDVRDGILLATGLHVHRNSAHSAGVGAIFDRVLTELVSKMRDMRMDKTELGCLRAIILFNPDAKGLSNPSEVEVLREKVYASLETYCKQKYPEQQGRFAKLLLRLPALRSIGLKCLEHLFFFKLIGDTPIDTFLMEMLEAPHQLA
Chain of Cellular tumor antigen p53 (Homo sapiens) (P04637 whole entry, looked up): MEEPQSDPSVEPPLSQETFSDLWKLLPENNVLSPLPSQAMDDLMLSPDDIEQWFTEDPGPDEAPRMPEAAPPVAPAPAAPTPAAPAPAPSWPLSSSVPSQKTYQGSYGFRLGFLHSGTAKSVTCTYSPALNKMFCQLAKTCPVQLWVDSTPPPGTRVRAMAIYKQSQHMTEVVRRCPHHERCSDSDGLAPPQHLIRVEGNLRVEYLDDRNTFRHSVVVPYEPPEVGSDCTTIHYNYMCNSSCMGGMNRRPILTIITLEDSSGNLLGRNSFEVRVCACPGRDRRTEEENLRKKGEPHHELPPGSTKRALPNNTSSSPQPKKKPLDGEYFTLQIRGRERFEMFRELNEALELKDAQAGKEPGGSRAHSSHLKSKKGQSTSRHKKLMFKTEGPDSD
Chain of Nuclear receptor subfamily 1 group I member 2 (Homo sapiens) (O75469 whole entry, looked up, the tested form may be a part): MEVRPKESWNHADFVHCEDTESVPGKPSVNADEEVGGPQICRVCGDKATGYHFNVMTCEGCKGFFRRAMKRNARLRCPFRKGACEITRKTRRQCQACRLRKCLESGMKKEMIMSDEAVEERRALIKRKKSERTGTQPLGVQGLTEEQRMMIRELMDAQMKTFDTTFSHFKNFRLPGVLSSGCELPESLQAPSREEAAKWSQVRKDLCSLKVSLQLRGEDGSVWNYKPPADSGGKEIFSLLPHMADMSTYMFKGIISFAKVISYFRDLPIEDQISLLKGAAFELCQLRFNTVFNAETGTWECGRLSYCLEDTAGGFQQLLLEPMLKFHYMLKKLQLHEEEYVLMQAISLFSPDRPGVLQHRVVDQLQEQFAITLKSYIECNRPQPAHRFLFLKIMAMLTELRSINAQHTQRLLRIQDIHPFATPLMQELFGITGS
Chain of Hepatocyte nuclear factor 4-alpha (Homo sapiens) (P41235 whole entry, looked up, the tested form may be a part): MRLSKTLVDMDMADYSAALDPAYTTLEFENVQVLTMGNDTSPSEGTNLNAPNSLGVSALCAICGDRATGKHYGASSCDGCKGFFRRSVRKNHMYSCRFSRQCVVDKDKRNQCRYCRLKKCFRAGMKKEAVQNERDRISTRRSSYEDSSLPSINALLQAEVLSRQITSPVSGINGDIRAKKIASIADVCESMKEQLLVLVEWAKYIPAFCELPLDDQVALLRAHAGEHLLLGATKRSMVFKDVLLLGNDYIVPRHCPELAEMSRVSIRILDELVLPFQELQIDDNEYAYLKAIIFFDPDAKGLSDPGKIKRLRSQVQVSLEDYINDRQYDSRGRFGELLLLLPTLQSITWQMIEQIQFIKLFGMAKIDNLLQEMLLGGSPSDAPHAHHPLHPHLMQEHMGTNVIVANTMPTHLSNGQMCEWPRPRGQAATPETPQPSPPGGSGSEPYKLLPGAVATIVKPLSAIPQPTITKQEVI
Chain of X-box-binding protein 1 (Homo sapiens) (P17861 whole entry, looked up): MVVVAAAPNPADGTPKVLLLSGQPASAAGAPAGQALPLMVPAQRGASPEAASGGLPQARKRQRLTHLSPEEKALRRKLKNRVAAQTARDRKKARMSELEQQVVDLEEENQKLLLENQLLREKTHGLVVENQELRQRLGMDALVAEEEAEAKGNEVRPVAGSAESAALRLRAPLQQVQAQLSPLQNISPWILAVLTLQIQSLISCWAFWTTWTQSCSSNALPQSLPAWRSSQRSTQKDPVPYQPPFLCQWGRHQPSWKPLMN
Chain of Nuclear respiratory factor 1 (Homo sapiens) (Q16656 whole entry, looked up, the tested form may be a part): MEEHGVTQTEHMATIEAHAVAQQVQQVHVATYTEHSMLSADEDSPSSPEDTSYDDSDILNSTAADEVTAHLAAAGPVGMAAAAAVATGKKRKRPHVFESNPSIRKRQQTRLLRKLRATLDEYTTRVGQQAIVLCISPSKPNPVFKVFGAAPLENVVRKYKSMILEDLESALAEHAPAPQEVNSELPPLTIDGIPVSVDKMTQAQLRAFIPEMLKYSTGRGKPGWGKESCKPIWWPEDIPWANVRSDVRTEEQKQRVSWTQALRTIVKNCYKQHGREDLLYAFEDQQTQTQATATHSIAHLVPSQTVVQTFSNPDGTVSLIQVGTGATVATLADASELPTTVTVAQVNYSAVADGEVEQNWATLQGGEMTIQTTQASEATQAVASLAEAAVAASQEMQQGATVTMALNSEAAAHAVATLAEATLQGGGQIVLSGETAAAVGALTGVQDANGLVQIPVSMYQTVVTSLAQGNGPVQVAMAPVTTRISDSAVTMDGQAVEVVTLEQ

CCc1cccc(C)c1N(C(=O)CCl)[C@@H](C)COC
active: [10] 27 µM | [11] 0.18 µM
not listed: [15] | [16] | [17] | [18] | [19] | [20]
inactive: all other assays above

c1ccc(P(c2ccccc2)c2ccccc2)cc1
active: [11] 6.89 µM | [12] 38.6 µM
not listed: [8] | [13] | [17] | [18] | [19] | [20]
inactive: all other assays above

Cc1ncc(C[n+]2csc(CCO)c2C)c(N)n1
not listed: [2] | [3] | [6] | [7] | [11] | [12] | [15] | [20]
inactive: all other assays above

CC1OC(C)OC(C)O1 (centres undefined)
not listed: [4] | [5] | [7] | [12] | [13] | [15] | [17]
inactive: all other assays above

Nc1ccc(-c2ccc(N)c(N)c2)cc1N
not listed: [4] | [8] | [11] | [13] | [14] | [15] | [17] | [19]
inactive: all other assays above

CC(C)(C)C(O)C(Oc1ccc(-c2ccccc2)cc1)n1cncn1 (centres undefined)
active: [17] 12.7 µM | [10] 14.3 µM | [11] 1.78 µM
not listed: [5] | [9] | [13] | [14] | [18] | [19]
inactive: all other assays above

O=C(O)CCCc1ccc(N(CCCl)CCCl)cc1
active: [13] 43.5 µM and 42.8 µM and 23 µM | [14] 62.6 µM and 64.8 µM and 27.3 µM | [19] 71 µM
inactive: [1] | [2] | [16] | [5] | [17] | [18] | [7] | [8] | [9] | [11] | [20] | [12] | [19]

SCc1ccco1
active: [10] 27.9 µM
not listed: [8] | [13] | [14] | [19] | [20]
inactive: all other assays above

Oc1ccc(Cl)cc1
not listed: [6] | [8] | [10] | [11] | [12] | [15]
inactive: all other assays above
